We go through twelve compounds from PubChem BioAssay (NCATS).

Where “and” joins values, the source holds several entries; their conditions need not be identical. Equal entries are not always repeated. Results filed as inconclusive are left out. Unmarked numbers belong to inactive results. Calls of active or inactive are those of the source. Calls follow the shape of the dose curve; as a rule, active = well fitted inhibition curve with a large enough effect; inconclusive = small, poorly fitted or top-dose-only effect; inactive = flat fitted curve, though single readings scatter.
% is scaled to controls: 0 for no effect and ±100 for the full control effect.

The assay has as its system KB-3-1. As to the kind of experiment: Cytotoxic Profiling of Annotated Libraries Using Quantitative High-Throughput Screening (AID 1296008). Also: nearly all actives have a fitted effect of over 60% in size. The settings on record: Five cell lines viability, CellTiter-Glo ATP luminescence, 48-72 h; max response: stronger effect = lower value. A digest of the protocol:
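Cytotoxicity was measured as CellTiter-Glo ATP luminescence, read after 10 min at room temperature. Compound treatment of the cells lasted 48 or 72 hr at 37 degrees Celsius in a qHTS format.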
Take `CCC(C)C(C(=O)OCC[N+](C)(CC)CC)c1ccccc1` (configuration not stated): the max response is -5.4%.
The same measure, in the same setting: the figure for `CS(=O)(=O)NC(=O)CCC/C=C\C[C@H]1C(=O)C[C@@H](O)[C@@H]1/C=C/[C@H](O)COc1ccccc1` is -12.3%; for `Cc1ccccc1CNc1ncnc2c1ncn2[C@@H]1O[C@H](CO)[C@@H](O)[C@H]1O` it is -19%.
For `CC1(C)CN(C(=O)c2ccc(-c3cccc4nc(NC(=O)C5CC5)nn34)cc2)C1`, the call was inactive.
In the case of `CCCC(=O)O[C@]1(C(=O)COC(=O)CC)[C@@H](C)C[C@H]2[C@@H]3CCC4=CC(=O)C=C[C@]4(C)[C@@]3(F)[C@@H](O)C[C@@]21C`, the max response was -7.8%.
The same measure, in the same setting: the figure for `CC1(C)S[C@@H]2[C@H](NC(=O)C(C(=O)Oc3ccc4c(c3)CCC4)c3ccccc3)C(=O)N2[C@H]1C(=O)O` (some centres not stated) is 21.3%; for `CN(C)Cc1ccccc1` it is -10.5%.
As to `CCC(=O)OCC(=O)[C@@]1(OC(=O)CC)[C@H](C)C[C@H]2[C@@H]3CCC4=CC(=O)C=C[C@]4(C)[C@@]3(F)[C@@H](O)C[C@@]21C`, the max response was -9.03%.
On the same count and under the same terms, the figure for `O=C1C(c2[nH]c3ccc(S(=O)(=O)O)cc3c2O)=Nc2ccc(S(=O)(=O)O)cc21` is 3.94% and -6.29%.
The same measure, in the same setting: the figure for `CCCCCCCCCCCCCCCCCC(=O)[O][Al]` is -8.23%; for `O=C[C@H](O)[C@@H](O)[C@H](O)[C@H](O)CO` it is -5.79%.
On the same count and under the same terms, the same measure for `CO/N=C(\C(=O)N[C@@H]1C(=O)N2C(C(=O)OCOC(=O)C(C)(C)C)=C(/C=C\c3scnc3C)CS[C@H]12)c1csc(N)n1`: -14.1%.
